We go through 47 sequences from publication PMC7819943, “Rice protein-binding microarrays: a tool to detect cis-acting elements near promoter regions in rice”.

Over roughly 68,000 sequences, “fluorescence intensity (a.u.)” has its median near 9,100; the highest 2% begin near 16,000. Shown is part of a subset that was picked to be rich in the highest values.

The target of the assay is OsWRKY34 (Oryza sativa, UniProt Q0JBA9 1-250). Nature of the assay: protein-binding microarray (RPBM); PBS, 2% BSA, 51.3 ng/ul salmon testes DNA, 50 uM zinc acetate, 200 nM TF, 25 C, 1 h; high values mean tight binding. Conditions: protein: recombinant; tags: N-terminal polyhistidine and DsRed monomer fusion (pET32a); label: CyDye5-dUTP incorporated in the synthesized complementary strand; 3' TTTTT single-stranded linker to array surface; dsDNA, one strand shown. The method, boiled down: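 For the binding signal, per-feature fluorescence intensity was read in arbitrary units on an Axon 4000B scanner. Before scanning, a 2% BSA-blocked custom Agilent array made double-stranded with Cy5-dUTP was washed after 1 h at 25 °C with 200 nM protein and 50 µM zinc acetate. The proteins were Ni–NTA-purified transcription factors with N-terminal polyhistidine and DsRed fusions, expressed in E. coli BL21-CodonPlus.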
OsWRKY34, sequence (Q0JBA9 entry or part of it): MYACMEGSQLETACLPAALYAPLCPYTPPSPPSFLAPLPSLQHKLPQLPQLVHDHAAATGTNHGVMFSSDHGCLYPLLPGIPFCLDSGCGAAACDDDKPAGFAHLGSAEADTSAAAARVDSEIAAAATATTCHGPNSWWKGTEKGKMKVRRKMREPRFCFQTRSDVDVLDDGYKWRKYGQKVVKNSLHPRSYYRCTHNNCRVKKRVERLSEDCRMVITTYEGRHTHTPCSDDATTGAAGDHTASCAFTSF
In the case of “GTCCTTTCAGTGTTGCGCTTTTGCTTATTGTAGTTATTGGCGGAGTCACCTAGTGCAG”, the binding signal was 16300 fluorescence intensity (a.u.).
Consider “CATCCAACCATCACACACAGTTAGCATATCAGTAGTCGTTCGGAGTCACCTAGTGCAG”, for which the binding signal was 8210 fluorescence intensity (a.u.).
With “TCCATCCCGGCCCGGCACTGCACACACGCGCGTAGTACCACGGAGTCACCTAGTGCAG” the figure was 8130 fluorescence intensity (a.u.).
On to “ATGACCGGCCACCACCATTGCCACCGGCCGATCTCCTCTTCGGAGTCACCTAGTGCAG”, for which the binding signal was 9360 fluorescence intensity (a.u.).
With “AACTTGAGCGTTGACCGCTTTGACTCCTCTTCTTTCTCCACGGAGTCACCTAGTGCAG”, the binding signal is 24900 fluorescence intensity (a.u.).
Consider “TCTTCGGCCTCTCCGCCTCCGCCATTGACAGCGTTGACCACGGAGTCACCTAGTGCAG”, for which the binding signal was 18300 fluorescence intensity (a.u.).
Regarding “GCCATTGACAGCGTTGACCAAGTCAGCCGCTCCAGCCTCTCGGAGTCACCTAGTGCAG”, the binding signal is 14200 fluorescence intensity (a.u.).
Under “ACTCCTACAGTAGTGACTTGAGTAGCGCTTCTTTTTTCCACGGAGTCACCTAGTGCAG” stands 9440 fluorescence intensity (a.u.); under “AGACCGTTGACTTGACTAGTCCACTCCTCTTTCACACGTACGGAGTCACCTAGTGCAG”, 12100 fluorescence intensity (a.u.); under “GCCACCTTTTGTTCCGCAACCGCAATGATTTCTTCTTCTTCGGAGTCACCTAGTGCAG”, 14800 fluorescence intensity (a.u.).
With “TAGTGGTGGTCTTGATTCCTGACATAGCAGACGCATCTGACGGAGTCACCTAGTGCAG”, the binding signal was 10500 fluorescence intensity (a.u.).
For the sequence “TATATATATATATATATATAGATTTATTGACATCTATATGCGGAGTCACCTAGTGCAG”, the binding signal was 9230 fluorescence intensity (a.u.).
Under “GTTTGACATGCAGACTTGATTCTATCACCTATAGCATCTGCGGAGTCACCTAGTGCAG” stands 28100 fluorescence intensity (a.u.).
Regarding “ATCTGATTTTTATTTTCAGCATATGCATCGTTTTCATGTTCGGAGTCACCTAGTGCAG”, the binding signal is 10200 fluorescence intensity (a.u.).
Take “CTGTCGTGTTTCCTCTGATTAGTTCATACAGCATCTGTTACGGAGTCACCTAGTGCAG”: the binding signal was 17600 fluorescence intensity (a.u.).
Take “GAGTTTTTACTTTGTAATGTTTGACCACTCGTCTTATTCACGGAGTCACCTAGTGCAG”: the binding signal is 8880 fluorescence intensity (a.u.).
For the sequence “TTTACATTCATTTCTCTATACGAGCATGGGCCGCACTATACGGAGTCACCTAGTGCAG”, the binding signal was 9830 fluorescence intensity (a.u.).
Under “ATTTTCATTTGGTTGGTGTGGTTATCTCTTTTTTCATTTACGGAGTCACCTAGTGCAG” stands 20700 fluorescence intensity (a.u.).
Take “TCAGTTTTTGTTTGCAATGTTTGACCACTCGTCTTATTCACGGAGTCACCTAGTGCAG”: the binding signal is 18500 fluorescence intensity (a.u.).
As to “TTCAGTTTTTGCTTGCAACGTTTGACCACTCGTCTTATTCCGGAGTCACCTAGTGCAG”, the binding signal is 15600 fluorescence intensity (a.u.).
As for “CTTCCTAACGTTCATATCTCTGTGTTTTTAGTGTGTCATACGGAGTCACCTAGTGCAG”, the binding signal is 9860 fluorescence intensity (a.u.).
For the sequence “TCTTGGTTACATGGTGGTTGGTGTTTCATTCTCTTGTTTTCGGAGTCACCTAGTGCAG”, the binding signal is 10000 fluorescence intensity (a.u.).
For the sequence “GGGGTTTCTCATGGGCCAACTATACATTCACACGCGGCCGCGGAGTCACCTAGTGCAG”, the binding signal is 17400 fluorescence intensity (a.u.).
With “TTCTTCATTATCTCTATTTGTGGTGCTATTGGTTTATTTTCGGAGTCACCTAGTGCAG” the figure was 8980 fluorescence intensity (a.u.).
Under “GGTTTCTTCTCATTCTTCTTTTTTTCCTTTTTTCTACACGCGGAGTCACCTAGTGCAG” stands 14000 fluorescence intensity (a.u.).
With “GGCCTAATTATTGCCTTAATTTTTCTCTTTGGTTTTCTCACGGAGTCACCTAGTGCAG”, the binding signal was 9070 fluorescence intensity (a.u.).
In the case of “TGAGGGCTGCTGTGCTATTCTTCCTGGACATCTCTGGGTCCGGAGTCACCTAGTGCAG”, the binding signal is 8650 fluorescence intensity (a.u.).
For “TTTCTGTTTAACGTCAACCCGGCTGTTTTCGCCCGGTCAACGGAGTCACCTAGTGCAG”, the binding signal was 9040 fluorescence intensity (a.u.).
“GCCAAGACGCCCAAAGCACACACTCTCTCTCGCTGTCTTTCGGAGTCACCTAGTGCAG”: the binding signal was 8490 fluorescence intensity (a.u.).
For the sequence “GATTTGATGGATTTGTTGAGAGATATGCTTCTTAAGCCAACGGAGTCACCTAGTGCAG”, the binding signal is 8300 fluorescence intensity (a.u.).
In the case of “CACACCTAGGCCGCCTTTTTCAACCGGGGAGCACACCTTTCGGAGTCACCTAGTGCAG”, the binding signal is 10400 fluorescence intensity (a.u.).
As to “AATATGTACTACTTCCGTTTCAGGTTATAAGACTTTCTAGCGGAGTCACCTAGTGCAG”, the binding signal is 8400 fluorescence intensity (a.u.).
As for “CGTAGTAATGTCTGAATTCACCGCCTTAATCCTGTCACGACGGAGTCACCTAGTGCAG”, the binding signal is 8450 fluorescence intensity (a.u.).
“TTTTTCTTTTCTCGCGTACAGCTGGACGCTTCGTTTGCTTCGGAGTCACCTAGTGCAG”: the binding signal is 11100 fluorescence intensity (a.u.).
Under “CCCATCAACCGCCAAAGACTTCCCGCGCGCGTCTACATATCGGAGTCACCTAGTGCAG” stands 8450 fluorescence intensity (a.u.); under “ACCGTCCTCCTCGTCACCCACCAGCTCGACTTCCTCCGCACGGAGTCACCTAGTGCAG”, 8200 fluorescence intensity (a.u.).
With “GTCAACGATCCGGCGTCTGTTCCACTTCTACCCTCCCATCCGGAGTCACCTAGTGCAG” the figure was 8250 fluorescence intensity (a.u.); with “TCTGCATGATTCCTTGGTTTCTTTTTTTACACATTTACTTCGGAGTCACCTAGTGCAG”, 10500 fluorescence intensity (a.u.); with “ATTTAGAGTTGACTTTGGTTTATTTTTCATTGAAGTTTATCGGAGTCACCTAGTGCAG”, 9450 fluorescence intensity (a.u.).
On to “ACCATCTCTCTCTCTCTCTCTGCATGCATATCTTCTCCTCCGGAGTCACCTAGTGCAG”, for which the binding signal was 14300 fluorescence intensity (a.u.).
With “CTGTTGACTTTTTCTTATATGTTTGACCATTCGTCTTATTCGGAGTCACCTAGTGCAG” the figure was 24600 fluorescence intensity (a.u.); with “CCCTTTACTTGATTTTCTGCTGGTTGGTTTATCTTTTATTCGGAGTCACCTAGTGCAG”, 19600 fluorescence intensity (a.u.); with “CTGGATCTCCTCTCTCTCTCTCTCTCTCTGTCCTTCTTCTCGGAGTCACCTAGTGCAG”, 10800 fluorescence intensity (a.u.).
For the sequence “CATCTGTCTCTGGATCTCTGCATATCTCCTCTTCTGTGATCGGAGTCACCTAGTGCAG”, the binding signal was 17200 fluorescence intensity (a.u.).
On to “TTTCTCATATGTTTGACCATTCGTCTTATTAAAAAAATTTCGGAGTCACCTAGTGCAG”, for which the binding signal was 8930 fluorescence intensity (a.u.).
“CATATGTTTGACCATTCGTCTTATTCAAAAATTTTATTCACGGAGTCACCTAGTGCAG”: the binding signal was 9660 fluorescence intensity (a.u.).
For the sequence “ATTTTACTCTTTTGACTATATTGGTTCGGTTGAAGTTTTACGGAGTCACCTAGTGCAG”, the binding signal was 23100 fluorescence intensity (a.u.).
